This is an account of results in the supplement of paper PMC4840960.

Each structure is given as a SMILES string.

The first assay deals with E18 rat cortical neuron-glia co-culture. Put plainly: myelination (MBP fiber length per Olig2+ nucleus), % of 1 µM DAPT response (DMSO = 0) (% of DAPT); higher = more myelination, active = 50 or more. The settings on record: 1 µM; treatment time: 8 days (DIV5-DIV13). Summed up:
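Primary E18 rat cortical co-cultures (papain-dissociated, 20,000 cells/well on poly-d-lysine/laminin 96-well plates) received library compounds at 1 or 5 µM in myelination medium from DIV5 to DIV13. Cells were fixed in 4 % paraformaldehyde and immunostained for MBP and Olig2 with DAPI, and four 10X fields per well in duplicate wells were analysed. Myelination was continuous straight MBP fiber length per Olig2+ nucleus, normalised to 0.1 % DMSO (0) and a 1 µM positive control (100).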
With `CN1CCC(=C2c3ccccc3CC(=O)c3sccc32)CC1` [Ketotifen], the myelination was -0.199 (inactive).
As to `O=C(CCNNC(=O)c1ccncc1)NCc1ccccc1` [Nialamide], the myelination is -5.76 (inactive).
`NC12CC3CC(CC(C3)C1)C2` [Amantadine]: the myelination is -4.46 (inactive).
With `Cc1onc(-c2c(Cl)cccc2Cl)c1C(=O)N[C@@H]1C(=O)N2[C@@H]1SC(C)(C)[C@@H]2C(=O)O` [Dicloxacillin], the myelination is 5.21 (inactive).
As for `Cc1cc(NS(=O)(=O)c2ccc(N)cc2)no1` [Sulfamethoxazole], the myelination is -3.29 (inactive).
For `COC(=O)C1=C(C)NC(C)=C(C(=O)OC2CCCN(Cc3ccccc3)C2)C1c1cccc([N+](=O)[O-])c1` (configuration not stated) [Benidipine], the myelination is -35.3 (inactive).

Still in this assay, the particulars now being: 5 µM; treatment time: 8 days (DIV5-DIV13).
On to `c1ccc(-c2ccc(C(c3ccccc3)n3ccnc3)cc2)cc1` (configuration not stated) [Bifonazole], for which the myelination is -26.8 (inactive).
On to `OC[C@H]1O[C@@H](Oc2cc(O)cc(/C=C/c3ccc(O)cc3)c2)[C@H](O)[C@@H](O)[C@@H]1O` [Polydatin], for which the myelination is -3.53 (inactive).
Turning to `CN1[C@@H](CC(=O)c2ccccc2)CCC[C@H]1C[C@H](O)c1ccccc1` [Lobeline], the myelination is -19.7 (inactive).
As for `CCOC(=O)[C@H](CCc1ccccc1)N[C@@H](C)C(=O)N1[C@H](C(=O)O)C[C@@H]2CCC[C@@H]21` [Ramipril], the myelination was -8.93 (inactive).
`NNC(=O)c1ccncc1` [Isoniazid]: the myelination was 0.697 (inactive).
For `Cc1nc2ccccn2c(=O)c1CCN1CCC(C(=O)c2ccc(F)cc2)CC1` [Pirenperone], the myelination is -11.5 (inactive).
